Screening results from PubChem.
HTT-AS promoter = activates huntingtin-antisense promoter activity. HEK293 HTT-AS promoter firefly luciferase reporter, 24 h; response scale: percent change from vehicle, -100% = no light. Potency, µM (series often up to 57.5 µM), without a hit: at the highest dose activity change, positive = activation, most hits filed as activators. actives 0.24% (n = 48,000). AID 1508624; also: potency is read from the fitted curve at half-maximal effect; nearly all actives have a fitted effect of over 55% in size
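HEK293 luciferase promoter-reporter cells (2,500/well) plated 24 h, then compounds added at up to 57.5 uM final for 24 h at 37 °C. Firefly luminescence by Dual-Glo, normalized to vehicle (0%) and zero RLU (-100%).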
HTT prom inh = inhibitors of huntingtin promoter activity; HEK293 HTT promoter firefly luciferase reporter, 24 h; Potency, µM (doses to about 57.5 µM), without a hit: top-dose activity change, negative = inhibition, usual class: inhibitors; actives 0.93% (n = 48,000); also: potency is read from the fitted curve at half-maximal effect; nearly all actives have a fitted effect of over 50% in size
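HEK293 luciferase promoter-reporter cells (2,500/well) plated 24 h, then compounds added at up to 57.5 uM final for 24 h at 37 °C. Firefly luminescence by Dual-Glo, normalized to vehicle (0%) and zero RLU (-100%).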
GPR32 ag = activates human resolvin D1 receptor GPR32; O75388; actives 2.5% (n = 48,000); CHO-K1 GPR32 beta-arrestin PathHunter luminescence, 90 min; zero percent set by DMSO-only wells; activation, % at 76.9 µM; AID 1346428;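 active = activation of at least 60% and not above a set upper limit, about 1 call in 100 departs from these limits; inconclusive = activation of 40% to 60%, or above that upper limit; inactive = activation under 40%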; also: 0% is about no effect
Target sequence (O75388 whole entry, looked up): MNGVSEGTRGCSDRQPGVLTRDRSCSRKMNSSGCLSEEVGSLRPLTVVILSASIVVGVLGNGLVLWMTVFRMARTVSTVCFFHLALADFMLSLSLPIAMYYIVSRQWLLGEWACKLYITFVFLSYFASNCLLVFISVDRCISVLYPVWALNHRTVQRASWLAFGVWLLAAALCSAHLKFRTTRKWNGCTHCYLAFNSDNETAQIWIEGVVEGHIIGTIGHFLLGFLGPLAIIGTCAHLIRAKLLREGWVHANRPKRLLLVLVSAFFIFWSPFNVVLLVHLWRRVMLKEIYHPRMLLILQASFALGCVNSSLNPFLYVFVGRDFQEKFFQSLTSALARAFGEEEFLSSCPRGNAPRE
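Beta-arrestin recruitment read-out: luminescence from complemented beta-Gal in CHO-K1 GPR32 PathHunter cells, measured 1 h after detection reagent at ambient temperature following 90 min compound exposure at 37 °C; DMSO served as basal (EC0) control.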
An asterisk follows results filed as active; ? = inconclusive; · = not tested or not shown; ! = not active in a repeat; [ ] = remark or other dose. An excerpt weighted towards active compounds, which were near 3.7% of everything screened. Unless noted, calls follow the shape of the dose curve; as a rule, active = well fitted curve in the direction sought with a large enough effect; inconclusive = small, poorly fitted or top-dose-only effect, or another doubt; inactive = no such curve, though single readings can be large; an effect the other way counts as inactive or inconclusive.

SMILES | HTT-AS promoter | HTT prom inh | GPR32 ag
CCOc1ccccc1C1CC(=O)NC(C)=C1C(=O)OC1CCCCCC1 (configuration not stated) | -45% | 32µM* | 39
CCCOc1ccc(CC2C(=O)Nc3ccc(Br)cc32)cc1 (configuration not stated) | -17% | -22% | 78*
CN(C)c1ccc(-c2nc(-c3ccccn3)no2)cc1[N+](=O)[O-] | -54% | ? | 76*
O=S(=O)(Nc1nc2n(n1)C(c1ccccc1)C=C(c1ccc(Cl)cc1)N2)c1ccccc1 (configuration not stated) | -7% | -7% | 72*
Cc1cccc(N(C)C(=O)CCNS(=O)(=O)c2ccc3c(c2)CCN3C(=O)C2CC2)c1 | ? | -17% | 71*
Cc1ccccc1-c1noc(-c2cc3ccccc3oc2=O)n1 | 2.5µM* | 110% | -17
O=C(O)c1cccc(-c2noc(-c3ccccc3F)n2)c1 | 4% | 7.9µM*! | 3
COc1ccc(N2CCN(CC(O)COc3ccc(C)cc3C)CC2)cc1 (configuration not stated) | 3% | -20% | 67*
Cc1nc(-c2cccc(F)c2)sc1CCNC(=O)c1ccc(F)c(F)c1 | -25% | -29% | 63*
CCc1c(C)sc2c1CCN(C(=O)Nc1cc(C)ccc1OC)C2c1ccc(F)cc1 (configuration not stated) | -22% | ? | -1
O=c1c(O)c(-c2ccc(O)c(O)c2)oc2cc(O)cc(O)c12 | -6% | -12% | 109*!
C[C@]1(CO)CN(c2cc(C(=O)Nc3ccc4c(c3)-c3c(c(C(N)=O)nn3-c3ccc(F)cc3)CC4)c(Cl)cn2)C[C@@]1(C)CO | -42% | ? | ·
Cc1ccc(NC(=O)N2CCC(n3c(C)nc4cccnc43)CC2)c(Cl)c1 | -2% | -4% | 1
CCc1ccc(NC(=O)CSc2nc3ncccc3[nH]2)cc1 | 1% | -18% | 12
Cc1ccc(S(=O)(=O)c2cnc(SCC(=O)Nc3ccc4c(c3)OCCO4)[nH]c2=O)cc1Cl | -2% | -18% | 11
CCOC(=O)N1CCc2c(sc(NCc3sccc3C)c2C(=O)Nc2ccccc2OCC)C1 | -9% | ? | 63*
COc1ccc(CNc2oc(-c3ccc(COc4ccccc4C)o3)nc2C#N)cc1 | -64% | 20µM* | -28
Cc1ccc(-c2nc(-c3cc4cccc(OCc5ccc(F)cc5)c4oc3=O)no2)cc1 | -2% | -9% | 15
CCOC(=O)N1CCc2c(sc(NCc3cccs3)c2C(=O)Nc2cc(Cl)ccc2OC)C1 | -10% | -5% | -6
COC(=O)Nc1ccc(-c2nc(N3CCOCC3)c3cnn(C4CCN(C(=O)OC)CC4)c3n2)cc1 | -44% | -31% | ·
Cc1ccc(Cl)c2sc(N3CCN(C(=O)C4CC4)CC3)nc12 | -19% | 0% | 73*
COc1ccc(N(Cc2ccccc2)C(=O)c2nc(SC)ncc2Cl)cc1 | -17% | 20µM* | -11
Cc1ccc(Cl)cc1N1CCN(C(=O)CCNS(=O)(=O)c2ccc3c(c2)CCN3C(=O)C2CC2)CC1 | -38% | ? | 41
COc1ccc2c(c1)CCc1c(C(=O)Nc3c(C)nn(Cc4ccc(Cl)cc4)c3C)noc1-2 | -32% | ? | 6
Cn1nnnc1SCCNCc1cc(Br)ccc1OCc1ccccc1Cl | -52% | 28µM* | 75*
SMILES | HTT-AS promoter | HTT prom inh | GPR32 ag
CCCC(=O)Nc1cccc(-c2cn3cccnc3n2)c1 | 35% | 31% | 13
CCOc1ccc(CNC(=O)CCCn2c(=O)c3cccn3c3ccc(F)cc32)cc1 | -6% | 0% | -17
Cc1ccc(C)c(NS(=O)(=O)c2ccc3c(c2)CCCN3C(=O)C2CCC2)c1 | -35% | ? | 0
COc1ccccc1CNC(=O)C1CCCN(c2nnc(-n3c(C)ccc3C)s2)C1 (configuration not stated) | -10% | -16% | 15
CN1CCc2c(sc3c2C(=O)NC(c2ccc(OC(=O)c4ccc(C(C)(C)C)cc4)cc2)N3)C1 (configuration not stated) | -73% | ? | 65*
Cc1c(CCNC(=O)c2ccco2)sc2nc(-c3ccc(F)cc3)nn12 | -11% | -28% | -12
CCCCOC(=O)c1ccc(NC(=O)c2cc(=O)c3ccccc3o2)cc1 | 0% | -17% | -3
Cc1ccc(Cn2c(C)c(CNC(C)c3ccccc3)c(C(=O)O)c2C)cc1 (configuration not stated) | -35% | ? | 0
O=C(CC(c1cccs1)N1Cc2ccccc2C1=O)Nc1ccc(Cl)cc1 (configuration not stated) | · | · | -9
CCCCN(CCCC)C(C(N)=O)c1ccc(OC)cc1 (configuration not stated) | -1% | 5% | -5
CCc1ccc(OCC(=O)NCc2nc(-c3cccc(C)c3)no2)c(Br)c1 | -18% | -15% | -21
COC(=O)c1ccc2c(C(=Nc3ccc(N(C)C(=O)CN4CCN(C)CC4)cc3)c3ccccc3)c(O)[nH]c2c1 | -24% | ? | ·
CCN(CC)CC(=O)Oc1ccc(NC(C)=O)cc1 | 2% | 0% | 0
CCS(=O)(=O)c1ncc(Cl)c(C(=O)NCc2ccc(OC)cc2)n1 | -94% | ? | -14
Cc1cc(C)c2c(CC(=O)Nc3nnc(C(C)C)s3)coc2c1 | -11% | 3% | 65*
COc1cccc(CN2C(=O)c3ccccc3Sc3ccc(C(=O)NCc4ccccc4)cc32)c1 | -17% | -23% | -20
Cc1ccccc1C(=O)OCc1cc(=O)n2nc(C3CCCCC3)sc2n1 | 9% | -9% | -4
Nc1ncnc2c1c(-c1cccc(OCc3ccccc3)c1)cn2C1CC(CN2CCC2)C1 (configuration not stated) | -1% | -8% | ·
COc1ccc(NC(=O)NC(C)c2c(-n3cccc3)sc3c2CCN(C)C3)c(OC)c1 (configuration not stated) | -12% | -18% | -20
CO[C@@]1(NC(=O)CSCC#N)C(=O)N2C(C(=O)O)=C(CSc3nnnn3C)CS[C@@H]21 | -1% | 12% | 64*!
O=C(NOCC1CC1)c1ccc(F)c(F)c1Nc1ccc(I)cc1Cl | -24% | ? | 46
NCc1ccccc1Sc1ccccc1CO | -2% | 5% | -20
COC(=O)c1ccc([C@@H]2Nc3c(cccc3C(F)(F)F)[C@@H]3C=CC[C@@H]32)cc1 | -8% | -24% | -24
O=C(Cn1nc(N2CCN(c3ccccc3)CC2)ccc1=O)NCc1cccc(Cl)c1 | -27% | -4% | 121*
CCC1Oc2ccc(C)cc2N(CC(=O)NCc2ccc(OC)cc2)C1=O (configuration not stated) | -16% | -5% | 64*
SMILES | HTT-AS promoter | HTT prom inh | GPR32 ag
COc1ccc2nc(NC(=O)c3nc(S(=O)(=O)Cc4ccc(C)cc4)ncc3Cl)sc2c1 | -36% | -2% | 0
COc1cccc(CNCCSc2nnnn2C)c1OCc1ccc(Cl)cc1 | -23% | -15% | 116*
CCOc1ccc(C(=O)Nc2ccc3nc(SCC(=O)N4CCOCC4)sc3c2)cc1 | -23% | -25% | 4
Cc1ccc(-n2c(C)cc(/C=C(\C#N)C(=O)Nc3ccc(C)c(C)c3)c2C)cc1 | -9% | -6% | 12
CC1=C(C(=O)OCC2CCCCC2)C(c2ccc(F)cc2F)CC(=O)N1 (configuration not stated) | -23% | ? | 13
Cc1ccc(N2CC(c3nc(-c4ccc(Cl)cc4)no3)CC2=O)cc1F (configuration not stated) | -7% | 13% | 6
Cc1c(C(=O)OC2CCCCC2)[nH]c2c1C(=O)CC(c1ccc(C(C)(C)C)cc1)C2 (configuration not stated) | -5% | -11% | 5
COc1ccc2c(Oc3ccc(NC(=O)c4c(C)n(CC(C)(C)O)n(-c5ccccc5)c4=O)nc3)ccnc2c1 | -15% | -5% | ·
CCc1ccc(OCC(=O)Nc2ccc(Cl)c(-c3nc4cc(C)cc(C)c4o3)c2)cc1 | · | · | -5
O=C(NCCc1nc2ccccc2n1CCCOc1ccc(Cl)cc1)C1CCCCC1 | -47% | ? | 18
Cc1ccc(NC(=O)c2cc(S(=O)(=O)NCCc3ccc(Cl)cc3)ccc2F)cc1 | -33% | ? | 36
